This is an account of results in PubChem BioAssay.

A short description of experiment [1]: P. berghei load reduction in hepatocytes – cell-based, HepG2, luciferase luminescence, HepG2 viability, primary screen (AID 624349; in the data active means parasite load remaining mostly below about 12%, no sharp cut-off; inactive means mostly above about 10%;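 further: 100% = mean of DMSO negative control wells on the same plate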). To be noted: P. berghei liver stage in HepG2, luciferase luminescence, concentration not given here; parasite load remaining: stronger effect = lower value; viability: measured here: HepG2 viability without parasites.
Experiment [2] in a line: signal quenchers or enhancers, Cy5 substrate/SSB – biochemical, NIH Clinical Collection, E. coli SSB, artefact control for HCV NS3 helicase inhibitor project (AID 743268). Conditions: Cy5-oligo bound E. coli SSB, fluorescence interference.
Experiment [3] has as its system Hepatitis C virus NS3 helicase. The experiment can be described thus: blockers of NS3h binding to DNA – biochemical, fluorescence polarization, NIH Clinical Collection, primary screen (AID 743270). Conditions: NS3 helicase binding to Cy5-dT15 DNA, stronger effect = higher value, concentration not given here.
Experiment [4] concerns the target Single-stranded DNA-binding protein (Escherichia coli (strain K12)) (UniProt P0AGE0). The experiment in a line: SSB-ssDNA binding inhibitors – biochemical, fluorescence polarization, NIH Clinical Collection, counter-screen for HCV NS3 helicase inhibitor project (AID 743271; in the data active means inhibition above about 28%). Conditions: E. coli SSB-DNA binding, stronger effect = higher value, concentration not given here. In general terms: In fluorescence polarisation assays a small probe gives low polarisation when free and higher when bound to something large.

The nature of experiment [5]: compounds distorting NS3 helicase fluorescence signal – biochemical, NIH Clinical Collection, artefact control for HCV NS3 helicase inhibitor project (AID 743272).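 Further: HCV NS3 helicase with a Cy5 labelled single stranded DNA probe.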 Conditions: fluorescence interference counterscreen, HCV NS3 helicase assay; stronger effect = lower value. In general terms: A counterscreen serves to expose hits that act by an unwanted route or on another target.
The subject of experiment [6] is Neuropilin-2 / VEGF-C interaction (human). The experiment can be described thus: small molecules blocking Neuropilin-2/VEGF-C interaction – biochemical, microplate binding format, z-score (AID 743281). To be noted: microplate NRP2/VEGF-C binding assay; stronger effect = lower value.
A short description of experiment [7]: modulation of C. elegans fzo-1 (AID 1259413).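 Further: fzo-1 mutant C. elegans worms in liquid wells.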 Conditions: C. elegans fzo-1 modulator screen, mean read-out; stronger effect = higher value.
Experiment [8] is described as follows: EMT-state selective cytotoxicity in co-culture – imaging, PC-3E GFP, TEM4-18 mCherry, primary screen (AID 1345086;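 active means compounds killing one labelled cell type while sparing the other, by normalised counts and ratio limits, not self-fluorescent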;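 on all read-outs here: cells exposed to compound for 72 h before imaging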;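 on red/green cell ratio (normalised): normalised mesenchymal count divided by normalised epithelial count so high means epithelial killing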). Conditions: PC-3E GFP / TEM4-18 mCherry co-culture, imaging cell counts, at 1 µM; for red/green cell ratio (normalised): actives lie on both sides, counts scaled to control wells, 1 = unselective.
The nature of experiment [9]: viability loss with induced miR-34 in A549 – imaging, A549 dox-inducible miR-34, nuclei and caspase counts, primary screen (AID 1347080;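 active means compounds whose cell count with miR-34 switched on is under 0.7 times the count with it off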). To be noted: A549 miR-34 inducible, Hoechst nuclei count, 48 h.
A short description of experiment [10]: compounds altering HSF1 focus formation in cells – imaging, Selleck Cancer Library (AID 1347162; in the data active means plate-normalised HSF1 focus index below about 0.46). To be noted: human cells, HSF1 nuclear foci imaging, at 10 µM; SSMD: measured here: HSF1 foci SSMD mean; cell count: measured here: cell number; plate-normalised HSF1 focus index: stronger effect = lower value.
The nature of experiment [11]: compounds altering circadian rhythm period length – cell-based, LOPAC library, luminescence reporter (AID 2774).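 Further: values are relative to mean of DMSO wells on each plate.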 To be noted: circadian reporter cells, at 7 µM, actives lie on both sides.
Experiment [12] relates to Hepatitis C virus NS3 helicase. The experiment in a line: blockers of NS3h binding to ssDNA – biochemical, fluorescence polarization, LOPAC1280 library, primary screen (AID 687035; in the data active means inhibition above about 37%). To be noted: Purified HCV NS3 helicase, Cy5-dT15 ssDNA binding fluorescence polarization; stronger effect = higher value; concentration not given here.
The nature of experiment [13]: compounds altering Cy5-DNA-NS3h complex signal – biochemical, LOPAC1280, artefact control for HCV NS3 helicase inhibitor project (AID 687037). To be noted: Cy5-DNA-NS3h complex fluorescence interference counterscreen.
Experiment [14] is described as follows: blockers of cellular phospholipid synthesis – cell-based, LOPAC library, screen 4, primary screen (AID 1347384). To be noted: animal cells, phospholipid biosynthesis inhibition screen; at 10 µM.
Experiment [15] is described as follows: galactose survival enhancers in mitochondrial complex I cybrids – cell-based, galactose medium, ATP luminescence, primary screen (AID 1645843;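 active means z-score of at least 1.8 in each of two replicates, scored against plate mean and spread of sample wells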;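 further: positive z means more ATP and so rescue of galactose-driven cybrid death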). Conditions: complex I mutant cybrid cells, 72 h, stronger effect = higher value.
The nature of experiment [16]: viability loss in pontine glioma line – cell-based, JHH-DIPG-1, MIPE4.0, CellTiter-Glo, qHTS, dose response (AID 1347062; cut-off not given, nearly all actives have AC50 up to about 27 µM;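 further: cells exposed to compound for two days before readout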). Conditions: JHH-DIPG-1 viability, CellTiter-Glo ATP luminescence. A general note: Cellular ATP, detected with luciferase, serves as a proxy for viable cell number.
The mark [17] stands for this setting: measured here: epithelial PC-3E GFP cell survival.
[18] abbreviates: measured here: mesenchymal TEM4-18 mCherry cell survival.
The mark [19] stands for this setting: stronger effect = lower value, cell number ratio, induced over uninduced.
Where [20] appears, read: measured here: relative caspase fold change +Dox/-Dox.
The mark [21] stands for this setting: measured here: total cells with miR-34 induction, stronger effect = lower value.
[22] abbreviates: measured here: total cells without miR-34 induction.

Structures are written as SMILES. Several values for one entry are separate records, joined by “and”; a condition that tells them apart may be missing. Equal entries are not always repeated. Inconclusive results are not listed. Activity calls are given as the source filed them. Unless noted, how the calls were made is not given here.

Turning to `CC[C@]1(O)CC2CN(CCc3c([nH]c4ccccc34)[C@@](C(=O)OC)(c3cc4c(cc3OC)N(C=O)[C@H]3[C@@](O)(C(=O)OC)[C@H](OC(C)=O)[C@]5(CC)C=CCN6CC[C@]43[C@@H]65)C2)C1` (some centres undefined), the parasite load remaining in [1] was 70.4% (inactive) and 43.2% (inactive). Besides, the viability in experiment [1] is 103% and 123%. In addition, the fluorescence ratio in experiment [2] was 0.94 (inactive); in experiment [5], 0.92 (inactive). Also, the inhibition in [3] is -2.84% (inactive); in [4], 0.39% (inactive). Moreover, the compound was called inactive in [6]. Also, in [7], the mean signal is 261 (inactive). Moreover, the red/green cell ratio (normalised) in [8] is 0.69 (inactive). Further, the normalised cell number in experiment [8] (setting [17]) worked out at 0.19; in experiment [8] (setting [18]), 0.13. Moreover, the fold change in experiment [9] (setting [19]) was 0.983 (inactive); in [9] (setting [20]), 2.57. Besides, the cell count in experiment [9] (setting [21]) is 1600; in experiment [9] (setting [22]), 1630; in experiment [10], 6460. Besides, the SSMD in [10] was determined as 1.41. In addition, the plate-normalised HSF1 focus index in experiment [10] was 1.08 (inactive).
In the case of `CN1CCN(c2nc3cc(C(F)(F)F)ccc3n3cccc23)CC1`, the period change in experiment [11] is -0.085 h (inactive). The parasite load remaining in experiment [1] was 58.1% (inactive). Besides, in [1], the viability stood at 68%. The results for the inhibition in [12], in experiment [3] and in experiment [4] were -3% (inactive), -10.7% (inactive) and 1.97% (inactive), respectively. Besides, the fluorescence ratio (interference) in experiment [13] was 1 (inactive). Further, the fluorescence ratio in experiment [2] and in experiment [5] was 0.95 (inactive) in each case. The z-score in experiment [6] was -0.53 (inactive); in experiment [15] it was -0.85 (inactive) and -1.01 (inactive). Moreover, the mean signal in experiment [7] was 175 (inactive). Further, the fold change in experiment [9] (setting [19]) was 1 (inactive) and 0.87 (inactive); in [9] (setting [20]), 1.47 and 0.615. Also, the cell count in [9] (setting [21]) was 7250 and 7950; in [9] (setting [22]), 7230 and 9140. Also, the compound was classed as inactive in experiment [14].
Turning to `CC[C@]1(O)CC2CN(CCc3c([nH]c4ccccc34)[C@@](C(=O)OC)(c3cc4c(cc3OC)N(C)[C@H]3[C@@](O)(C(N)=O)[C@H](O)[C@]5(CC)C=CCN6CC[C@]43[C@@H]65)C2)C1` (some centres undefined), the parasite load remaining in [1] is 65.1% (inactive). Also, in [1], the viability came out at 135%. The fluorescence ratio in [2] and in [5] was 0.91 (inactive) throughout. The values for the inhibition in [3] and in experiment [4] were -6.33% (inactive) and 1.18% (inactive), respectively. The result in [6] was inactive. Moreover, the mean signal in [7] is 260 (inactive). In addition, the AC50 in [16] is 46.9 nM (active).
As for `C[C@@H]1C[C@H]2[C@@H]3C[C@H](F)C4=CC(=O)C(Cl)=CC4(C)[C@@]3(F)[C@@H](O)CC2(C)[C@@]1(O)C(=O)CO` (some centres undefined), the result in [6] was inactive. Also, in [7], the mean signal is 273 (inactive).
On to `N[C@@H](C(=O)N[C@@H]1C(=O)N2C(C(=O)O)=C(CSC3CNNN3)CS[C@H]12)c1ccc(O)cc1` (some centres undefined) (tested in a mixture with another compound), for which the compound was called inactive in experiment [6]. Further, the mean signal in experiment [7] is 239 (inactive).
`C[C@@H]1CC[C@@]23CCC4(C)[C@@](C=CC5[C@@]6(C)CCC(=O)C(C)(C)C6CC[C@]54C)(OC2=O)C3[C@H]1C` (some centres undefined): in experiment [8], the red/green cell ratio (normalised) was 1.03 (inactive). Also, the normalised cell number was 0.95 in [8] (setting [17]) and 0.98 in experiment [8] (setting [18]).
As to `Nc1cc2ccccc2[nH]c1=O`, the red/green cell ratio (normalised) in experiment [8] is 0.91 (inactive). The normalised cell number worked out at 1.14 in [8] (setting [17]) and 1.04 in experiment [8] (setting [18]).

A word on the viability: it is a read-out of living cells in per cent, often relative to untreated cells. The inhibition is the drop in the measured response relative to a control, in per cent. In general, AC50 refers to the concentration giving half of the maximal activity seen.
